# High-throughput results as filed in PubChem.
# Many of the other results were omitted from the sample, so hits are more common in it than they were.
# mHTT CaM bind: inhibitors of human mutant huntingtin-calmodulin interaction. inhibition, % at 15 µM. 190,000 compounds, 3.6% hits. AlphaScreen His-mHTT/GST-CaM binding, luminescence. P42858;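 also: 0% = both proteins with DMSO and 100% = one protein alone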
# Pf apPOL block: Pf-apPOL DNA polymerase inhibition | Recombinant Pf-apPOL, molecular beacon fluorescence, 1.5 h | inhibition, % at 10 µM | 210,000 compounds, 0.25% hits
# * marks the source's active call; other numbers are inactive results; i = inactive; . = no result shown; ! = a repeat was not active. Rule as the data show it: active = inhibition above about 50%; inactive = the rest.
SMILES,mHTT CaM bind,Pf apPOL block
CCC(=O)NCCc1csc(C2CCCN(C(=O)Cc3ccc(F)cc3)C2)n1 (configuration not stated),-8,-7
Cc1noc(C)c1-n1sc(=O)n(-c2ccc(F)cc2)c1=O,.,73*
CCCCC(=O)NC(c1ccco1)c1cc(Cl)c2cccnc2c1O (configuration not stated),66*,-1
CCOc1cc(C(=O)NCCSc2c(C)[nH]c3ccccc23)cc(OCC)c1OCC,19,-6
COC(=O)C1CN(Cc2ccccc2)CCS(=O)(=O)N1Cc1ccc(C(F)(F)F)cc1 (configuration not stated),87*,-2
CC(C)N1C(=O)C(C)(C(=O)NC2CCCC2)Oc2cccnc21 (configuration not stated),7,-2
OC(C#CC(O)(c1ccccc1)c1ccccc1)c1cccs1 (configuration not stated),-1,-4
O=C(N=Nc1c(O)[nH]c2ccc(Br)cc12)c1ccco1,.,80*
CCOc1ccc(C(=O)N2CCC3(CC2)NC(=O)c2cc(C)ccc2N3CC)cc1,6,2
CC(CC(=O)O)CC(=O)NCc1ccc(Cl)cc1 (configuration not stated),.,0
CCc1ccc(C(=O)N2CCCC(c3nc(CNC(=O)C(C)C)cs3)C2)cc1 (configuration not stated),14,-4
O=C1NN(c2ccc(Cl)c(Cl)c2)C(=O)/C1=C/c1ccc(O)c(O)c1,73*,-1
Cc1ccc([N+](=O)[O-])cc1NC(=O)C1CC1,0,0
CCn1c(=O)c(NCc2cc(F)cc(F)c2)nc2ccncc21,-3,-9
O=c1nc(SCc2ccc(Cl)cc2)c2c(n1CC1CCCO1)CCC2 (configuration not stated),13,-14
Cc1cccc2nnc(N3CCCC(C(=O)Nc4ccc(N5CCOCC5)cc4)C3)n12 (configuration not stated),19,4
COc1ccc(CC(=O)N2CCN(C3=NC=CN4C3=NCC4C)CC2)cc1Cl (configuration not stated),10,-7
CCC1(C)Oc2ccccc2C2CC(c3ccccc3)=NN21 (configuration not stated),44,0
CCOc1cccc2c1NC(c1ccc(C(=O)O)cc1)C1CC=CC21 (configuration not stated),63*,-6
O=C1c2ccccc2C(=O)c2c1oc1c3c(ccc21)OCN(C1CCCC1)C3,78*,50
COc1ccc(CCNC(=O)CC2CCN(C(=O)C3CCCCC3)CC2)c(OC)c1,30,-9
COc1ccc(C(=O)ON=C2C(C)=CC(=O)C=C2C)cc1,55*,1
Cc1ccc(C(=O)N2CCN(c3nc4ccccc4n(CC(C)C)c3=O)CC2)s1,-23,0
N#CC1=C(N)Oc2n[nH]c(C34CC5CC(CC(C5)C3)C4)c2C1c1cccs1 (configuration not stated),55*,-3
O=C(Nc1ccc(NC(=O)c2ccc(Cl)cc2Cl)cc1)c1cc2ccccc2o1,1,0
SMILES,mHTT CaM bind,Pf apPOL block
Cc1cn2c(CCC(=O)N3CCN(CCc4ccccc4)CC3)csc2n1,6,-4
O=C(NCc1nc2ccccc2n1CCCCOc1ccccc1Cl)c1ccco1,75*,-2
Cc1cc2c(c(-c3ccccc3)n1)Cc1ccccc1-2,0,7
CC(C)c1ccc(OCC(=O)NC2CCS(=O)(=O)C2)cc1 (configuration not stated),-1,-6
O=C(c1cccc(N2CCNC(c3ccccc3)C2)n1)N1CCN(c2ccc(F)cc2)CC1 (configuration not stated),51*,-6
O=C1OCCN1C(=O)[C@H]1[C@H](c2ccc(F)cc2)C(c2ccc(F)cc2)=NN1c1ccc(Br)cc1,54*,-6
Cc1ccc(N(C(=O)c2ccccc2)C2C=CS(=O)(=O)C2)cc1 (configuration not stated),-4,-3
CCOc1ccc(N=C2C(=O)N(CN3CCCC(C)C3)c3ccccc32)cc1 (configuration not stated),10,-1
O=C(CNCCO)Nc1sc2c(c1C(=O)Nc1ccc(Br)cc1)CCC2,66*,-1
Cc1cccc(NC(=O)CCc2nc(-c3cccs3)no2)n1,-4,-3
c1ccc(Cn2c(-c3ccccc3)csc2=Nc2ccccc2)cc1,-2,.
CN(C)c1cccc(C(=O)N2CCC(CCOCc3ccccc3F)CC2)c1,57*,-3
COc1cc(OC)cc(C2=Cc3ccccc3C(CC(=O)c3ccco3)N2c2ccc(-c3ccc(C(N)=O)cc3)cc2)c1 (configuration not stated),100*,2
N#CC1(C#N)[C@@H](C(=O)C23CC4CC(CC(C4)C2)C3)C12CCCCCC2,-5,.
Oc1cccc2c1Cc1ccccc1-2,-5,-11
O=C1C2CC(Br)C(Br)CC2C(=O)N1CC1CCCO1 (configuration not stated),-1,2
O=S(=O)(c1ccccc1)c1nc(Cc2ccccc2)oc1N1CCCCC1,7,2
c1ccc(-n2cnnc2C2CCCCN2Cc2ccco2)cc1 (configuration not stated),-3,-12
CC(C)(C)CC(C)(C)N=C1Nc2ccc(Cl)cc2N[C@]12C[C@H]1CCCC(=O)N3CC[C@@H](C2)[C@@H]13,73*,-2
Cc1ccc(C)n1-c1ccc(Cl)cc1O,93*,-8
COc1ccc(NC(=O)Cc2ccccc2[N+](=O)[O-])cc1OC,2,2
O=S(=O)(Nc1cccnc1)c1ccc2[nH]c3c(c2c1)CCCCC3,35,-4
Cc1nnsc1C(=O)Nc1cc(C(F)(F)F)ccc1Cl,-28,-3
Cn1nc(C(=O)N2CCc3[nH]nc(-c4ccccc4)c3C2)c2ccccc21,87*,-6
Cc1cc(Cl)ccc1OCC(O)CNC(C)c1ccccc1 (configuration not stated),58*,-1
SMILES,mHTT CaM bind,Pf apPOL block
Nc1c(Cl)cncc1Cl,.,0
COc1cccc(CN2Cc3cc(NC(=O)C(C)C)ccc3OC(C)C2=O)c1 (configuration not stated),8,-2
Cc1ccc(/C=C2\Sc3ccccc3N(CC(=O)NCc3ccccn3)C2=O)cc1,80*,-1
Cc1sc2cc(C(=O)N3CCOCC3)[nH]c2c1CN1CCCC1,24,-3
Cc1ccc(C(=O)N2CCCC2)c(C2CCN(C(=O)c3ccc(F)cc3F)CC2)n1,4,0
O=C(Nc1ccccn1)c1nc(-c2ccc(Cl)cc2)n2c1CCCCC2,1,1
O=C(Nc1cc(F)ccc1F)N1CCC2(CC1)Nc1cc(F)ccc1-n1cccc12,59*,-12
CCCCNS(=O)(=O)c1ccc(F)cc1Br,-10,0
CCCCN1CCN(C(=O)C2(c3ccc(NC(C)=O)cc3)CCCCC2)CC1,-3,0
CC1CCCCN1S(=O)(=O)c1ccc(C(=O)Nc2nc3c(s2)Cc2ccccc2-3)cc1 (configuration not stated),21,-5
Cc1ccc(C(=O)N2CCC(CCNC(=O)COc3ccc(F)cc3)CC2)cc1,11,-2
O=C1OC(c2cccc([N+](=O)[O-])c2)=N/C1=C\c1ccc(OCc2ccccc2)cc1,1,26
